Data published in PubChem BioAssay (NCATS).
Inconclusive results are not listed. Unmarked numbers belong to inactive results. Calls come from the whole dose curve; as a rule, active = well fitted curve in either direction with a large enough effect (not every such curve was filed as active); inconclusive = small, poorly fitted or top-dose-only effect, or another doubt; inactive = flat fitted curve, though single readings scatter.

test: Stat Signaling Pathway (AID 446); details: ME-180 (cervical carcinoma) SIE beta-lactamase reporter, IL-6 stimulated, 5 h; series mostly up to 17.2 µM; activity, negative = inhibition: at the top concentration;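 note: ME-180 cervical cancer cells given 40 pM IL-6 alongside compound; SIE-controlled beta-lactamase reporter measured as 460/530 nm FRET emission ratio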
Procedure, shortened: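 Normalization used AC90 stimulation (300 pM IL-6) and AC90 inhibition (125 nM pan-JAK inhibitor at 40 pM IL-6). The underlying signal is SIE-driven beta-lactamase in ME-180 cells after 5 h IL-6 exposure with compound.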
% is set by controls: 0 for no effect and ±100 for the full control effect.

First: C=C1c2cccc(O)c2C(O)=C2C(=O)[C@@]3(O)C(O)=C(C(N)=O)C(=O)[C@@H](N(C)C)[C@@H]3[C@@H](O)[C@H]12
Second: Cc1cc2nc3c(=O)[nH]c(=O)nc-3n(CC(O)C(O)C(O)CO)c2cc1C (centres undefined)
The “activity, negative = inhibition” value of the first is higher: 7.87% for the first, 2.58% for the second.

First: NS(=O)(=O)c1cc(Cl)c(Cl)c(S(N)(=O)=O)c1
Second: CN(C)CCN(Cc1ccc(Cl)cc1)c1ccccn1
The “activity, negative = inhibition” value of the first is higher: 9.2% for the first, -0.548% for the second.

Compared with `NCC1CCC(C(=O)O)CC1` (centres undefined), `CN[C@H]1[C@@H](O[C@@H]2[C@H](O[C@@H]3[C@@H](O)[C@@H](O)[C@@H](N=C(N)N)[C@@H](O)[C@@H]3N=C(N)N)O[C@H](C)[C@@]2(O)C=O)O[C@@H](CO)[C@@H](O)[C@H]1O` is lower in “activity, negative = inhibition” value: 4.07% for the first, 0.857% for the second.

With `CC(NCCc1ccc(O)cc1)C(O)c1ccc(O)cc1` (centres undefined) the “activity, negative = inhibition” value was 19.5%.

Going from `CN(C)c1ccccc1CN1CCCN(Cc2ccccc2N(C)C)C1c1ccncc1` to `NC(=O)c1nnn(Cc2cc(Cl)c(C(=O)c3ccc(Cl)cc3)c(Cl)c2)c1N`, the “activity, negative = inhibition” value falls from 2.51% [at 7.69 µM] to -11% [at 7.69 µM].
